Laboratory results published in paper PMC4336329 (PLoS ONE, 2015).
Out of some 310,000 compounds screened, about 2,200 (0.71%) showed an effect of 50% or more. The effect is printed as a negative number. Shown is part of a subset that was picked to be rich in strong results.

Target: human ether-à-go-go-related gene (hERG) potassium channel (human, UniProt Q12809)
Assay: primary screen, population patch clamp on CHO cells stably expressing hERG; higher = less effect of the substance

human ether-à-go-go-related gene (hERG) potassium channel, sequence (Q12809 whole entry, looked up): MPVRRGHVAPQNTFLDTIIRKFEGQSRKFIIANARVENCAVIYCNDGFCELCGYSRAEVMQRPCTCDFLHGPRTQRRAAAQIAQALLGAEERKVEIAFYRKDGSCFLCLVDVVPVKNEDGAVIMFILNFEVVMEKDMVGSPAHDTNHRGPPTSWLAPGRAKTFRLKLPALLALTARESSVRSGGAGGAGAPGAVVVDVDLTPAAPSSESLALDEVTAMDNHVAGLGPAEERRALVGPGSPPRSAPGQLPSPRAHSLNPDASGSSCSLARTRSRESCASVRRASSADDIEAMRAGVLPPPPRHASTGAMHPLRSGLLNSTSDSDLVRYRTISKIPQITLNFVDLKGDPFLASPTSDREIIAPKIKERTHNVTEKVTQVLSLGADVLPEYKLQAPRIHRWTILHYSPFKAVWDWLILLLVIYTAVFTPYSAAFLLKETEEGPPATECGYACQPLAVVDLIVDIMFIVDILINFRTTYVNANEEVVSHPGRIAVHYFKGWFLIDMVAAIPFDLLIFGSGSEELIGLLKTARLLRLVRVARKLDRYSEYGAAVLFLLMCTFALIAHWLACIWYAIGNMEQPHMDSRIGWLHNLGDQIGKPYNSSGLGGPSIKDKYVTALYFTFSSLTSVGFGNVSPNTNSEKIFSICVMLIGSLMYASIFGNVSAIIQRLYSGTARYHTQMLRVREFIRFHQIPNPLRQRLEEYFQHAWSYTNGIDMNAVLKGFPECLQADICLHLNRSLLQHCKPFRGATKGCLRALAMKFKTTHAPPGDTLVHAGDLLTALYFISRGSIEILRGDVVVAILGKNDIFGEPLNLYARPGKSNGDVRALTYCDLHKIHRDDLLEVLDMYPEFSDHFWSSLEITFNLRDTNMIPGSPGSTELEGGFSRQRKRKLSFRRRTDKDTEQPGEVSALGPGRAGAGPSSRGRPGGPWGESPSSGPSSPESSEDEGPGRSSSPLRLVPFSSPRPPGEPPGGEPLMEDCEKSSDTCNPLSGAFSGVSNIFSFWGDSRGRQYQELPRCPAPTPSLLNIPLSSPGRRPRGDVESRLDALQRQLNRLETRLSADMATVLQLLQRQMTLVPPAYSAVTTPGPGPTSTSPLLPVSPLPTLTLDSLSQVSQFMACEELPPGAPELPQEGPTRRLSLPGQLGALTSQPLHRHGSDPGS

Compared with `Cc1cccc(Nc2cc(C)nc3ccccc23)c1.Cl`, `COc1cccc(Nc2cc(C)nc3ccccc23)c1` is lower in “hERG current change (%, negative = inhibition) at 1uM” value: -33.5% for the first, -65.2% for the second.

Going from `COc1ccc(Nc2cc(C)nc3ccccc23)cc1.Cl` to `Cc1ccc(-c2nc3cccnc3o2)cc1NC(=O)COc1ccc(C(C)(C)C)cc1`, the “hERG current change (%, negative = inhibition) at 1uM” value rises from -15.6% to 7.31%.

Compared with `Cc1ccc(-n2c(C)cc(C(=O)CSc3nnc4ccccn34)c2C)cc1`, `CCn1c(SCC(=O)c2c(N)n(C)c(=O)n(C)c2=O)nnc1-c1ccccc1` is higher in “hERG current change (%, negative = inhibition) at 1uM” value: 0.977% for the first, 14.2% for the second.

First: O=C(NC1CCCCC1)C1CCN(c2nnnn2-c2ccccc2)CC1
Second: CCN1CCN(c2ccc(S(=O)(=O)N3CCCCC3)cc2NC(=O)c2ccccc2)CC1
The “hERG current change (%, negative = inhibition) at 1uM” value of the first is higher: 3.39% for the first, -15.6% for the second.

Compared with `COc1ccc(/C=C2\N=C3CCCCCN3C2=O)cc1OC`, `COc1cc2c(cc1OC)CN(c1nc(CN3CCCCC3)nc3sc4c(c13)CCCC4)CC2` is lower in “hERG current change (%, negative = inhibition) at 1uM” value: 14.8% for the first, -57.3% for the second.

First: Cc1ccccc1OCC(O)CN1CCN(c2ccc(Cl)cc2)CC1 (centres unmarked)
Second: OC(COc1cccc2ccccc12)CN1CCN(c2ccc(Cl)cc2)CC1 (centres unmarked)
The “hERG current change (%, negative = inhibition) at 1uM” value of the first is lower: -58.2% for the first, -1.91% for the second.

Compared with `Cc1ccccc1OCC(O)CN1CCN(CCN2C(=O)c3cccc4cccc(c34)C2=O)CC1` (centres unmarked), `Cc1cccc(OCC(O)CN2CCN(CCN3C(=O)c4cccc5cccc(c45)C3=O)CC2)c1C` (centres unmarked) is higher in “hERG current change (%, negative = inhibition) at 1uM” value: -17.3% for the first, 15.1% for the second.

Compared with `COc1ccc(N2CCN(CC(O)COc3ccc(C)cc3C)CC2)cc1.Cl` (centres unmarked), `COc1ccc(N2CCN(CC(O)COc3cc(C)ccc3C)CC2)cc1.Cl` (centres unmarked) is higher in “hERG current change (%, negative = inhibition) at 1uM” value: -54.6% for the first, -9.86% for the second.

Compared with `CC(=O)c1ccccc1OCC(O)CN1CCN(CCN2C(=O)c3cccc4cccc(c34)C2=O)CC1` (centres unmarked), `Cc1ccccc1OCC(O)CN1CCN(CC(O)COc2ccccc2C)CC1` (centres unmarked) is higher in “hERG current change (%, negative = inhibition) at 1uM” value: -73.5% for the first, -50.4% for the second.

Going from `COc1cccc(OCC(O)CN2CCN(c3ccc(Cl)cc3)CC2)c1` (centres unmarked) to `COc1ccc(N2CCN(CC(O)COc3cc(C)cc(C)c3)CC2)cc1.Cl` (centres unmarked), the “hERG current change (%, negative = inhibition) at 1uM” value falls from -14.1% to -17.5%.

First: C=C1CC(C)OC(c2ccccc2OCC(O)CN2CCCCC2)C1 (centres unmarked)
Second: Cc1ccccc1OCC(O)CN1CCCCC1.Cl (centres unmarked)
The “hERG current change (%, negative = inhibition) at 1uM” value of the first is lower: -63.3% for the first, 16.2% for the second.

Compared with `OC(COc1cccc2ccccc12)CN1CCCC1` (centres unmarked), `Cc1ccccc1OCC(O)CN1CCN(C)CC1.Cl` (centres unmarked) is higher in “hERG current change (%, negative = inhibition) at 1uM” value: -1.17% for the first, 5.66% for the second.

Compared with `O=C(COC(=O)c1nc(Cl)c(Cl)c(Cl)c1Cl)NCc1ccccc1`, `COc1ccc(CNC(=O)CSc2nnc(-c3cccnc3)n2N)cc1` is higher in “hERG current change (%, negative = inhibition) at 1uM” value: 3.59% for the first, 7.27% for the second.

First: Cc1ccc(OCCNS(=O)(=O)c2ccc(N3CCCC3=O)cc2)cc1
Second: COc1ccc(S(=O)(=O)NCCc2csc(-c3cccnc3)n2)cc1
The “hERG current change (%, negative = inhibition) at 1uM” value of the first is higher: 7.63% for the first, -9.72% for the second.

Compared with `Cc1sc2nc(NCCO)[nH]c(=O)c2c1C`, `COc1cc2c(cc1OC)CN(c1nc(CN3CCCC3)nc3sc(C)c(C)c13)CC2` is lower in “hERG current change (%, negative = inhibition) at 1uM” value: 14.6% for the first, -22.9% for the second.

First: CS(=O)(=O)c1cccc(-c2nnc(NC(=O)C3=COCCO3)o2)c1
Second: COc1ccc(S(=O)(=O)N2CCCCC2)cc1NC(=O)c1ccc([N+](=O)[O-])o1
The “hERG current change (%, negative = inhibition) at 1uM” value of the first is lower: 0.983% for the first, 12.4% for the second.

First: Nc1c(C(=O)c2ccc(Cl)cc2)oc2ccccc12
Second: CN(C)Cc1c(O)ccc2occ(C(=O)c3ccccc3)c12
The “hERG current change (%, negative = inhibition) at 1uM” value of the first is higher: 18% for the first, -16.4% for the second.

First: O=C(Nc1ccccc1)C1=C[C@H](c2ccccc2)C[C@H](OCCCCO)O1
Second: Cc1cccc(C)c1NC(=S)NN(Cc1ccccc1)c1ccccc1
The “hERG current change (%, negative = inhibition) at 1uM” value of the first is higher: 12.7% for the first, 10.3% for the second.

Going from `Cc1nc(N2CCN(S(=O)(=O)c3ccccc3)CC2)c2cc(-c3ccccc3)sc2n1` to `CCN1CCN(c2ccc(S(=O)(=O)N3CCCCC3)cc2NC(=O)c2cc3ccccc3o2)CC1`, the “hERG current change (%, negative = inhibition) at 1uM” value falls from 2.54% to 0.811%.

First: c1ccc2c(c1)nnn2Cc1nnc2sc(-c3ccc4c(c3)OCCO4)nn12
Second: CCC(C)(C)NC(=O)C(c1ccco1)N(C(=O)Cn1nnc2ccccc21)c1ccc2c(c1)OCO2 (centres unmarked)
The “hERG current change (%, negative = inhibition) at 1uM” value of the first is lower: 9.84% for the first, 13.9% for the second.

Compared with `COC(=O)c1cccc(OCC(O)Cn2ccnc2)c1` (centres unmarked), `Cc1ccccc1OCC(O)CN1CCC(C)CC1.Cl` (centres unmarked) is lower in “hERG current change (%, negative = inhibition) at 1uM” value: 0.869% for the first, -6.73% for the second.

Going from `Cc1ccc2oc(=O)c3cnn(CC(=O)N4CCCc5ccccc54)c3c2c1` to `CCCn1c2ccccc2c2cnn(CC(=O)NC3CCCC(C)C3C)c(=O)c21` (centres unmarked), the “hERG current change (%, negative = inhibition) at 1uM” value rises from 4.39% to 11.4%.

Compared with `CCN(CC)Cc1c(O)ccc2occ(C(=O)c3ccc(OC)cc3)c12`, `COc1ccc(C(=O)c2coc3ccc(O)c(CN(C)C)c23)cc1` is higher in “hERG current change (%, negative = inhibition) at 1uM” value: -64.2% for the first, -29.3% for the second.

Going from `CN1CCN(Cc2c(O)ccc3occ(C(=O)c4ccccc4)c23)CC1` to `CCN(CC)Cc1c(O)ccc2occ(C(=O)c3ccccc3)c12`, the “hERG current change (%, negative = inhibition) at 1uM” value falls from -14.3% to -57.3%.

Compared with `COc1ccc(OC)c(C(=O)c2coc3ccc(O)c(CN(C)C)c23)c1.Cl`, `COc1ccc2occ(C(=O)c3coc4ccc(O)c(CN(C)C)c34)c2c1.Cl` is lower in “hERG current change (%, negative = inhibition) at 1uM” value: 9.87% for the first, -29.5% for the second.

Compared with `CN(C)Cc1c(O)ccc2occ(C(=O)c3ccc(F)cc3)c12`, `Cc1ccc(C(=O)c2coc3ccc(O)c(CN(C)C)c23)cc1.Cl` is higher in “hERG current change (%, negative = inhibition) at 1uM” value: -57.5% for the first, -16.2% for the second.

Going from `COc1ccc(S(=O)(=O)Nc2ccc(Cc3ccncc3)cc2)cc1OC` to `COc1cc2oc3ccccc3c2cc1N(CC(=O)N(C)C)S(=O)(=O)c1ccccc1`, the “hERG current change (%, negative = inhibition) at 1uM” value falls from 7.28% to 0.641%.

First: COc1cc(NC(=O)c2ccc(F)cc2)c(OC)cc1NC(=O)CN1CCOCC1
Second: CCN1CCN(c2ccc(S(=O)(=O)N3CCCCC3)cc2NC(=O)c2ccc(F)cc2)CC1
The “hERG current change (%, negative = inhibition) at 1uM” value of the first is higher: 3.57% for the first, -16.7% for the second.

First: O=C(CN1C(=O)NC2(CCCCC2)C1=O)NCCC1=CCCCC1
Second: COC(=O)c1cc(S(=O)(=O)N2CCCCCC2)c[nH]1
The “hERG current change (%, negative = inhibition) at 1uM” value of the first is higher: 14.5% for the first, 12.4% for the second.

Compared with `Cc1c(C(=O)Nc2nccs2)oc2ccc(F)cc12`, `O=C(NCc1ccncc1)c1nc(-c2cccs2)no1` is lower in “hERG current change (%, negative = inhibition) at 1uM” value: 14.5% for the first, -0.652% for the second.

Compared with `CCC(C(=O)N1CCN(Cc2ccc3c(c2)OCO3)CC1)n1c(=O)[nH]c2ccccc2c1=O` (centres unmarked), `CCN1CCN(c2ccc(S(=O)(=O)N3CCCCC3)cc2NC(=O)c2ccc([N+](=O)[O-])o2)CC1` is lower in “hERG current change (%, negative = inhibition) at 1uM” value: -8.55% for the first, -73.3% for the second.

Going from `CCN1CCc2c(C#N)c(N3CCCCC3)nc(N3CCOCC3)c2C1` to `c1ccc2c(c1)CCN(c1nc(CN3CCOCC3)nc3sc4c(c13)CCCC4)C2`, the “hERG current change (%, negative = inhibition) at 1uM” value rises from 12.1% to 14.5%.

Going from `CCCN1C(=O)C2(C(C(=O)c3ccc(C)o3)=C(O)C(=O)N2CCCOC)c2ccccc21` (centres unmarked) to `Cc1c(N=C/C=C2\N(C)c3ccccc3C2(C)C)c(=O)n(-c2ccccc2)n1C`, the “hERG current change (%, negative = inhibition) at 1uM” value falls from 7.99% to -15.5%.

First: Clc1nc(CN2CCCCC2)nc2sc3c(c12)CCCC3
Second: COc1cc2c(cc1OC)CN(c1nc(CN3CCOCC3)nc3sc4c(c13)CCCC4)CC2
The “hERG current change (%, negative = inhibition) at 1uM” value of the first is higher: 7.88% for the first, -54% for the second.

Compared with `COc1cc2c(cc1OC)CN(c1nc(CN3CCOCC3)nc3sc4c(c13)CCC(C)C4)CC2` (centres unmarked), `CCN1CCN(c2ccc(S(=O)(=O)N3CCCCC3)cc2NC(=O)c2ccc(C)o2)CC1` is lower in “hERG current change (%, negative = inhibition) at 1uM” value: 5.29% for the first, -62.4% for the second.

First: CCN(CC(=O)Nc1ccc(NC(C)=O)cc1)C(=O)COc1ccc(C(=O)c2ccccc2)cc1
Second: CCCN(CCC)S(=O)(=O)c1ccc(NC(=O)c2cc(C(=O)OC)cc([N+](=O)[O-])c2)cc1
The “hERG current change (%, negative = inhibition) at 1uM” value of the first is lower: 10.3% for the first, 16.7% for the second.

Compared with `CCN1CCN(c2ccc(S(=O)(=O)N3CCCCC3)cc2NC(=O)c2ccc(OC(F)F)cc2)CC1`, `CCN1CCN(c2ccc(S(=O)(=O)N3CCCCC3)cc2NC(=O)/C=C/c2ccc(OC(F)F)cc2)CC1` is higher in “hERG current change (%, negative = inhibition) at 1uM” value: -56.4% for the first, -1.19% for the second.

First: CCN1CCN(c2ccc(S(=O)(=O)N3CCCCC3)cc2NC(=O)c2ccc([N+](=O)[O-])s2)CC1
Second: Cc1cccc(C)c1Nc1nnc(SCC(=O)c2ccc(Br)s2)s1
The “hERG current change (%, negative = inhibition) at 1uM” value of the first is lower: -13.8% for the first, 12.4% for the second.

Going from `CN(C)S(=O)(=O)c1ccc2nnn(O)c2c1` to `CN1/C(=C\C=O)C(C)(C)c2ccccc21`, the “hERG current change (%, negative = inhibition) at 1uM” value falls from 7.89% to 3.65%.

Going from `CN(/N=C/c1ccc(Cl)cc1)c1ncc(Cl)cc1C(F)(F)F` to `CN(C)c1ccc(N=C/C=C2\N(C)c3ccccc3C2(C)C)cc1`, the “hERG current change (%, negative = inhibition) at 1uM” value falls from 14.6% to -84.7%.

First: CN1/C(=C\C=C(C#N)C#N)C(C)(C)c2ccccc21
Second: CN1/C(=C/C=C(C#N)C#N)C(C)(C)c2ccccc21
The “hERG current change (%, negative = inhibition) at 1uM” value of the first is lower: 2.94% for the first, 10.9% for the second.

Going from `CO/N=C/C=C1/N(C)c2ccccc2C1(C)C` to `CN1/C(=C\C=N\O)C(C)(C)c2ccccc21`, the “hERG current change (%, negative = inhibition) at 1uM” value rises from 12.5% to 14.7%.

Compared with `Cc1c(N=C/C=C2/N(C)c3ccccc3C2(C)C)c(=O)n(-c2ccccc2)n1C`, `CN1/C(=C\C=Nc2ccccc2)C(C)(C)c2ccccc21` is lower in “hERG current change (%, negative = inhibition) at 1uM” value: -5.46% for the first, -65% for the second.

First: CN1/C(=C/C=N/n2cnnc2)C(C)(C)c2ccccc21
Second: Cc1ccccc1N=C/C=C1\N(C)c2ccccc2C1(C)C
The “hERG current change (%, negative = inhibition) at 1uM” value of the first is higher: 7.04% for the first, -51.2% for the second.

With `CN1/C(=C\C=Nc2ccc3ccccc3c2)C(C)(C)c2ccccc21` the “hERG current change (%, negative = inhibition) at 1uM” value was -75.1%.
